Test results published in PubChem BioAssay AID1159580 (chemical genetic matrix, 2015).
Where “and” joins values, the source holds several entries; their conditions need not be identical. Equal values may be shown once. Among all 5,500 compounds or so, about 2,000 (36%) were called active. Inconclusive results (about 18%) are left out. Rule as the data show it: active = normalized growth mostly below about 0.91 (no sharp cut-off); inconclusive = no clear call, values can overlap the other calls; inactive = mostly above about 0.92. The list shows a part of the results.

Experiment: chemical genetic growth profiling, strain panel (AID 1159580);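 also: tested at 20 µM; growth read once vehicle control cultures reached saturation at 30 °C; 1 = growth at the plate median or of vehicle wells; lower values mean less growth of the strain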
Conditions: S. cerevisiae deletion strains, growth OD

Measured: normalized growth

Cc1c(O)c(O)cc2c1CC=C1[C@@]2(C)CC[C@@]2(C)C3C[C@](C)(C(=O)O)CC[C@]3(C)CC[C@]12C (stereo partly specified)
inactive: locus YBR021W, strain FUR4, stronger effect = lower value 1 | locus YBR229C, strain ROT2, stronger effect = lower value 0.966 | locus YCL029C, strain bik1, stronger effect = lower value 0.947 | locus YDL035C, strain GPR1, stronger effect = lower value 0.872 | locus YDL074C, strain BRE1, stronger effect = lower value 0.797 | locus YDL101C, strain DUN1, stronger effect = lower value 0.924 | locus YDL185W, strain tfp1, stronger effect = lower value 1.01 | locus YDR101C, strain arx1, stronger effect = lower value 0.962 | locus YDR150W, strain NUM1, stronger effect = lower value 0.959 | locus YDR388W, stronger effect = lower value 0.962 | locus YDR502C, strain sam2, stronger effect = lower value 0.929 | locus YER110C, stronger effect = lower value 1 | locus YER167W, strain BCK2, stronger effect = lower value 0.921 | locus YGL078C, strain dbp3, stronger effect = lower value 0.977 | locus YGL086W, strain mad1, stronger effect = lower value 0.936 | locus YGR135W, strain pre9, stronger effect = lower value 0.936 | locus YGR252W, strain gcn5, stronger effect = lower value 0.873 | locus YHR030C, strain SLT2, stronger effect = lower value 0.947 and 0.918 | locus YHR079C, strain IRE1 (second series), stronger effect = lower value 0.976 | locus YHR079C, strain IRE1, stronger effect = lower value 0.945 | locus YHR094C, strain hxt1, stronger effect = lower value 0.988 | locus YHR200W, strain rpn10, stronger effect = lower value 0.964 | locus YIL073C, strain SPO22, stronger effect = lower value 0.863 | locus YIL125W, strain kgd1, stronger effect = lower value 0.942 | locus YIR030C, strain dcg1, stronger effect = lower value 0.958 | locus YJL134W, strain LCB3, stronger effect = lower value 0.967 | locus YJL168C, strain set2, stronger effect = lower value 0.979 | locus YJL187C, strain SWE1 (second series), stronger effect = lower value 0.897
active: locus YAL021C, strain ccr4, stronger effect = lower value 0.711 | locus YAL026C, strain drs2, stronger effect = lower value 0.422 | locus YAL030W, strain snc1, stronger effect = lower value 0.541 | locus YBL061C, strain skt5, stronger effect = lower value 0.533 | locus YBR009C, strain hhf1, stronger effect = lower value 0.265 | locus YBR023C, strain chs3, stronger effect = lower value 0.471 | locus YBR171W, strain sec66, stronger effect = lower value 0.842 | locus YBR231C, strain swc5, stronger effect = lower value 0.326 | locus YBR279W, strain paf1, stronger effect = lower value 0.41 | locus YCL011C, strain gbp2, stronger effect = lower value 0.377 | locus YCL016C, strain dcc1, stronger effect = lower value 0.571 | locus YCL061C, strain MRC1, stronger effect = lower value 0.635 | locus YCL069W, strain vba3, stronger effect = lower value 0.668 | locus YCR088W, strain abp1, stronger effect = lower value 0.738 | locus YDL005C, strain med2, stronger effect = lower value 0.413 | locus YDL040C, strain nat1, stronger effect = lower value 0.738 | locus YDL192W, strain arf1, stronger effect = lower value 0.889 | locus YDR001C, strain nth1, stronger effect = lower value 0.766 | locus YDR069C, strain doa4, stronger effect = lower value 0.459 | locus YDR137W, strain rgp1, stronger effect = lower value 0.269 | locus YDR159W, strain sac3, stronger effect = lower value 0.465 | locus YDR162C, strain NBP2, stronger effect = lower value 0.803 | locus YDR195W, strain ref2 0.548 | locus YDR297W, strain sur2, stronger effect = lower value 0.479 | locus YDR318W, strain mcm21, stronger effect = lower value 0.917 | locus YDR334W, strain swr1, stronger effect = lower value 0.338 | locus YDR335W, strain msn5, stronger effect = lower value 0.698 | locus YDR392W, strain spt3, stronger effect = lower value 0.125 | locus YEL003W, strain gim4, stronger effect = lower value 0.416 | locus YEL037C, strain rad23, stronger effect = lower value 0.71 | locus YEL061C, strain CIN8 (second series), stronger effect = lower value 0.701 | locus YEL061C, strain CIN8, stronger effect = lower value 0.906 | locus YER015W, strain faa2, stronger effect = lower value 0.491 | locus YER016W, strain bim1, stronger effect = lower value 0.612 | locus YER111C, strain swi4, stronger effect = lower value 0.581 | locus YER155C, strain BEM2 (second series), stronger effect = lower value 0.348 | locus YER155C, strain BEM2, stronger effect = lower value 0.767 | locus YFR010W, strain ubp6, stronger effect = lower value 0.561 | locus YGL167C, strain pmr1, stronger effect = lower value 0.738 | locus YGL173C, strain kem1, stronger effect = lower value 0.31 | locus YGL227W, strain vid30, stronger effect = lower value 0.854 | locus YGL240W, strain doc1, stronger effect = lower value 0.605 | locus YGL248W, strain PDE1, stronger effect = lower value 0.845 | locus YGL253W, strain hxk2, stronger effect = lower value 0.37 | locus YHR013C, strain ard1, stronger effect = lower value 0.203 | locus YHR027C, strain rpn1, stronger effect = lower value 0.45 | locus YHR129C, strain ARP1, stronger effect = lower value 0.838 | locus YHR142W, strain chs7, stronger effect = lower value 0.387 | locus YIL066C, strain RNR3, stronger effect = lower value 0.801 | locus YJL092W, strain hpr5, stronger effect = lower value 0.686 | locus YJL095W, strain BCK1 (second series), stronger effect = lower value 0.405 | locus YJL095W, strain BCK1, stronger effect = lower value 0.784 and 0.865 | locus YJL115W, strain asf1, stronger effect = lower value 0.741 | locus YJL129C, strain trk1, stronger effect = lower value 0.482 | locus YJL154C, strain vps35, stronger effect = lower value 0.689 | locus YJL164C, strain tpk1, stronger effect = lower value 0.289 | locus YJL166W, strain qcr8, stronger effect = lower value 0.233 | locus YJL187C, strain SWE1, stronger effect = lower value 0.457
